Shown are actives, neighbours in structure and some others; about 4.8% of the full set was active somewhere.
ssDAF12 agonist: S. stercoralis DAF-12 nuclear receptor activators, primary screen, cell-based, luminescence, HEK293, GRIP1 co-expression, lit1-tk-luc. Nuclear hormone receptor DAF-12 (Strongyloides stercoralis). HEK293 ssDAF-12/GRIP1 lit1-tk-luc reporter; % of 3 µM dafachronic acid response. activation, % at 6.8 µM. 1% of 370,000 active;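 active = activation above the mean over all tested compounds plus 3 SD, cut at about 0.9% in these data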;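 also: 0% = DMSO-only wells and 100% = 3 µM delta7-dafachronic acid wells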
DAX1 inh-1: DAX1 (NR0B1) inhibitors on StAR promoter, primary screen, cell-based, luminescence, SF-1 (NR5A1), full-length DAX-1. HEK293T StAR-luciferase reporter, SF-1/DAX-1 repression relief. inhibition, % at 6.8 µM. 1.1% of 370,000 active. AID 652010, 2013;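 active = inhibition above the mean over all tested compounds plus 3 SD, cut at about 3.6% in these data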;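 also: 0% = DAX-1 cells with DMSO and 100% = cells lacking DAX-1 with DMSO; higher inhibition means more luminescence from relief of DAX-1 repression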
hgDAF-12 ag: H. glycines DAF-12 receptor agonists, primary screen, cell-based, luminescence, HEK293, GAL4 fusion, UAS-luciferase; HEK293 GAL4-hgDAF12 UAS-luciferase reporter, agonist luminescence; normalized to butyrate control; 1.8% of 370,000 active; activation, % at 6.8 µM;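 active = activation above a cutoff set at the mean of all screened compounds plus 3 SD, cut at about 10% in these data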;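 also: 0% = DMSO wells and 100% = sodium butyrate wells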
DAX1 inh-2: DAX1 (NR0B1) inhibitors, primary screen, cell-based, HEK293, Gal4-DAX1, luciferase luminescence; AID 504766, 2011; Nuclear receptor subfamily 0 group B member 1 (Homo sapiens), P51843; inhibition, % at 6.75 µM; HEK293 Gal4-DAX1 luciferase reporter; 0.99% of 340,000 active;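 active = inhibition above the mean over all tested compounds plus 3 SD, cut at about 4.2% in these data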;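 also: 0% = DAX1-transfected cells with DMSO and 100% = empty-vector control cells with DMSO; inhibition shows as a rise in luminescence from relieved DAX1 repression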
Target sequence (P51843 207-470 limits assumed): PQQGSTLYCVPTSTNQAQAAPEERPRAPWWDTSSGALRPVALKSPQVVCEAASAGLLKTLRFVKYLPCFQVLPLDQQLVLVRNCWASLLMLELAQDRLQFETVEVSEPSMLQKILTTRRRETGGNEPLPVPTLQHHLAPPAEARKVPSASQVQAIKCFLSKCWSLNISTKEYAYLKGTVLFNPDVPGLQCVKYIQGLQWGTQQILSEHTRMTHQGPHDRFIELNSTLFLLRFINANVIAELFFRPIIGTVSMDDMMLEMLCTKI
hcDAF-12 act: H. contortus DAF-12 nuclear receptor activators, primary screen, cell-based, luminescence, HEK293, lit1-tk-luc reporter | activation, % at 6.8 µM | HEK293 hcDAF-12 lit1-tk-luc reporter; 0% DMSO, 100% Δ7-dafachronic acid | AID 652067, 2013 | 1.4% of 370,000 active;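 active = activation above the mean of all tested compounds plus 3 SD, cut at about 5.5% in these data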;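 also: 100% = response to 3 µM Δ7-dafachronic acid high control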
SMARCA2 act: SMARCA2 (BRM) function activators, primary screen, cell-based, luminescence, high throughput; MG213 cells, MMTV-luciferase reporter, dexamethasone, overnight; AID 652017, 2013; activation, % at 9.1 µM; 1% of 370,000 active; in the data active = activation above about 7.8%;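 also: 0% = vehicle wells and 100% = reference activator wells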
DAX1 inh confirm: DAX1 (NR0B1) inhibitors relieving SF-1 repression, confirmation, cell-based, luminescence, HEK293T, full-length DAX-1, SF-1 activated StAR promoter; shares compounds with DAX1 inh-1; HEK293T StAR-promoter luciferase reporter, SF-1/DAX-1 repression; inhibition, % at 6.8 µM; 87% of 2,400 active; AID 652134, 2013;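 active = inhibition above the average of every tested compound plus 3 SD, cut at about 3.8% in these data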;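 also: 0% = DAX-1 cells with DMSO and 100% = no DAX-1 control cells with DMSO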
SF1 AF2mut Luc: StAR reporter signal changes without DAX1, counter-screen for DAX1 inhibitor project, cell-based, luminescence, AF-2 mutant SF-1, transactivation. inhibition, % at 6.8 µM. HEK293 StAR-luciferase, SF-1 AF2 mutant. AID 652136, 2013. 78% of 2,400 active. shares compounds with DAX1 inh-1;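 active = inhibition above the mean of all tested compounds plus 3 SD, cut at about 3% in these data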;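 also: 0% = DAX-1 transfected cells with DMSO and 100% = cells without DAX-1 with DMSO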
SMARCA2 act conf: SMARCA2 (BRM) function activators, confirmation, cell-based, luminescence, triplicate | shares compounds with SMARCA2 act | MG213 cells, MMTV-luciferase with dexamethasone, overnight; MG213 cells expressing E1A, Rb sequestered; DMSO wells 0%, reference activator 100% | activation, % at 9.1 µM | 30% of 3,500 active;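 active = activation above its plate's cutoff, the mean activation of tested wells plus 3 SD, cut at about 7.9% in these data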
VP16 Luc act: GAL4-VP16 luciferase reporter activation, counter-screen for SMARCA2 (BRM) activator project, cell-based, pG5luc, luminescence, high throughput; 41% of 3,500 active; activation, % at 9.1 µM; HEK293 GAL4-VP16 pG5luc reporter; scaled: DMSO wells 0%, SAHA wells 100%; shares compounds with SMARCA2 act;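 active = activation above the solvent-only control well mean plus 3 SD, averaged across control plates, cut at about 5.2% in these data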
LXR ag: LXR agonists, Gal4 luciferase reporter, confirmation, counter-screen for hcDAF-12 agonist project, cell-based, luminescence, HEK293, H. contortus campaign | 3,400 tested, under 10 active | HEK293 Gal4-LXR tk-luc reporter, 24 h; normalized: DMSO 0%, positive control 100% | AID 743027, 2013 | activation, % at 6.8 µM | shares compounds with hcDAF-12 act;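 active = mean percent activation of the reporter above a cutoff set as the average over tested compounds plus their standard deviation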
Target sequence (P55055 whole entry, looked up, the tested form may be a part): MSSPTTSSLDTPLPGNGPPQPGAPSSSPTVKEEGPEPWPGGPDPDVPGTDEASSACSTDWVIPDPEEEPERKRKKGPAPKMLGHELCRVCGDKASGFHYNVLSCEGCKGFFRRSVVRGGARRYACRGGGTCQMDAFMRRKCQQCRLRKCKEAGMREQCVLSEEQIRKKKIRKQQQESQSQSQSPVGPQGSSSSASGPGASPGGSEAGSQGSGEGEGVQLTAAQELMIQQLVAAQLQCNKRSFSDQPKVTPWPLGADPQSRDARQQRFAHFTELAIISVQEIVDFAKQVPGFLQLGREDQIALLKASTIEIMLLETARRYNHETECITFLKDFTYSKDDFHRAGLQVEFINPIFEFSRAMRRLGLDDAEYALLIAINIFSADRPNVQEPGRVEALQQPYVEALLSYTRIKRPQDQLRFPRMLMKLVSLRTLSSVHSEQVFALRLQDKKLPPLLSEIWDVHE
hcDAF12 conf: H. contortus DAF-12 receptor agonists, confirmation, cell-based, luminescence, HEK293, lit1-tk-luc, triplicate. HEK293 hcDAF-12 lit1-tk-luc reporter; % of Δ7-dafachronic acid response. 61% of 3,400 active. activation, % at 6.8 µM. shares compounds with hcDAF-12 act;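 active = mean activation across triplicate tests above the threshold derived from the earlier primary screen, cut at about 5.5% in these data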;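 also: 0% = DMSO only wells and 100% = 3 µM Δ7-dafachronic acid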
hgDAF12 ag: H. glycines DAF-12 receptor agonists, confirmation, cell-based, luminescence, HEK293, GAL4-LBD fusion; shares compounds with hgDAF-12 ag; HEK293 GAL4-hgDAF12 luciferase reporter, agonist mode; percent of butyrate response; activation, % at 6.8 µM; 80% of 3,300 active; AID 743050, 2013;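 active = mean activation over triplicate wells above the hit cutoff derived from the earlier primary screen, cut at about 11% in these data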;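 also: 0% = DMSO low control and 100% = 2 mM sodium butyrate high control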
LXR ag 2: LXR agonists, Gal4 luciferase reporter, confirmation, counter-screen for hgDAF-12 agonist project, cell-based, luminescence, HEK293, H. glycines campaign | shares compounds with hgDAF-12 ag | 24 h | AID 743051, 2013 | activation, % at 6.8 µM | 3,300 tested, under 10 active;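 active = mean activation of the triplicate above a set limit carried over from the primary screen, none filed active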
* hit, by the source's call; nt = no result shown.

SMILES | ssDAF12 agonist | DAX1 inh-1 | hgDAF-12 ag | DAX1 inh-2 | hcDAF-12 act | SMARCA2 act | DAX1 inh confirm | SF1 AF2mut Luc | hgDAF12 ag | LXR ag 2 | others
Nc1ccccc1C(=O)NNC1=C(C(=O)C(F)(F)F)CCC1 | 0 | 7.2* | 17* | 15* | 9.2* | 5 | 13* | 6.5* | 18* | 0 | LXR ag=0;hcDAF12 conf=1
COC(=O)c1ccc2nc(-c3ccc(Cl)cc3)c(CC3CCCCC3)n2c1 | 1 | 1 | 4 | nt | 3 | -1 | nt | nt | nt | nt
COc1cccc(NC(=O)C2CC(=O)N(Cc3ccc(C)cc3)C2)c1 (configuration not stated) | -1 | -1 | -3 | 0 | -2 | -2 | nt | nt | nt | nt
CC(C)c1nnc(NC(=O)c2ccc3c(c2)OCO3)s1 | 0 | 4.9* | 15* | 4 | 9.6* | 7 | 12* | 2 | 7 | 1 | LXR ag=1;hcDAF12 conf=4
O=C(NCc1ccccc1)C(c1ccccc1)n1c(-c2ccncc2)nc2ccccc21 (configuration not stated) | -1 | 1 | 0 | nt | 1 | 0 | nt | nt | nt | nt
CN(C(=O)CSc1nnc(Cc2ccccc2F)n1N)C1CCCCC1 | -1 | 1 | 8 | 1 | 0 | 2 | nt | nt | nt | nt
CCOc1ccc(NC(=O)Cn2nnc(C(=O)NCc3ccc(OC)cc3)c2N)cc1 | -1 | 0 | 0 | 0 | -2 | -3 | nt | nt | nt | nt
Cc1ccccc1NC(=O)c1ccc(OCC(=O)Nc2ccccc2F)cc1 | -2 | -1 | -1 | 0 | -2 | -2 | nt | nt | nt | nt
C/C(=N\Nc1cccc2cccnc12)c1ccccn1 | 2.0* | 6.3* | 28* | -1 | 14* | 6 | 17* | 7.8* | 23* | 1 | LXR ag=2;hcDAF12 conf=13*
CN(CC(=O)Nc1ccccc1Br)C(=O)c1cc2c(s1)CCCCC2 | 0 | 6.4* | 14* | 4.2* | 2 | 2 | 7.5* | 4.9* | 11* | 0
c1coc(-c2cc3nc(NC4CCCCC4)ccn3n2)c1 | 1.2* | 10* | 22* | nt | 10* | 5 | 15* | 10* | 19* | 1 | LXR ag=2;hcDAF12 conf=12*
COc1ccc(CCNC(=O)c2cc(=O)c3cc(C)ccc3o2)cc1 | -1 | 0 | 2 | -1 | 0 | -3 | nt | nt | nt | nt
O=C(O)c1ccc(Nc2nc(-c3ccccc3)cs2)cc1 | 1 | 5.0* | 15* | 2 | 5 | 7 | 13* | 7.7* | 16* | 1
O=C(CSC(=S)N1CCSCC1)c1ccccc1 | 1 | 5.0* | 18* | 1 | 4 | 5 | 12* | 6.9* | 19* | 1
O=C(/C=C/c1ccccc1)Nc1ccc2c(c1)OCCO2 | 1 | 7.4* | 18* | -1 | 4 | 3 | 14* | 6.5* | 23* | 1
Cc1ccc(-c2cc3ccccc3nc2N2CCCC2)cc1 | 0 | 1 | 3 | 0 | 5 | 3 | nt | nt | nt | nt
Cc1nc(Nc2ccc(C(=O)O)cc2)sc1-c1ccccc1 | 2.6* | 5.5* | 17* | 1 | 10* | 9.1* | 3 | 0 | 10 | 1 | SMARCA2 act conf=9.2*;VP16 Luc act=5.4*;LXR ag=2;hcDAF12 conf=7.2*
O=C(Nc1ccc(F)cc1)C(c1ccccc1)N1CCN(CC(=O)N2CCCC2)CC1 (configuration not stated) | -1 | -1 | 2 | 1 | -1 | -1 | nt | nt | nt | nt
Clc1ccccc1-c1nn2c(-c3ccccn3)nnc2s1 | -2 | 0 | 1 | 0 | -2 | 4 | nt | nt | nt | nt
c1ccc(-c2ncc3c(ccc4ccccc43)n2)cc1 | 3.6* | 6.3* | 17* | 4 | 23* | 9.1* | 12* | 3.8* | 17* | 1 | SMARCA2 act conf=2;VP16 Luc act=5.1*
CC1CCN(c2ncnc3c2cnn3-c2ccccc2)CC1 | 0 | 7.7* | 15* | 2 | 4 | 4 | 14* | 12* | 14* | 1
COC(=O)[C@H](Cc1ccccc1)N1C[C@@H](N2CCC[C@H]2C)CS1(=O)=O | 0 | -1 | -2 | nt | -2 | 1 | nt | nt | nt | nt
O=C(/C=C/c1ccccc1)C1=C(O)C(=O)N(CCO)C1c1ccccc1[N+](=O)[O-] (configuration not stated) | 1 | 1 | 3 | -1 | 4 | -2 | nt | nt | nt | nt
